What all share (assay): NCI-60 one-dose screen, 48 h (100 = growth as untreated, 0 = no growth, -100 = all killed)
Common to all, as to conditions: 10 µM unless noted

Assay [1] concerns SR leukemia.
The subject of assay [2] is OVCAR-8 ovarian.
Assay [3] deals with OVCAR-5 ovarian.
Assay [4] concerns OVCAR-4 ovarian.
Assay [5] deals with SK-OV-3 ovarian.
In assay [6] the test system is IGROV1 ovarian.
Assay [7] has as its system OVCAR-3 ovarian.
Assay [8] has as its system HS 578T breast.
The subject of assay [9] is NCI/ADR-RES ovarian.
Assay [10] has as its system T-47D breast.
Assay [11] relates to BT-549 breast.
The test system of assay [12] is MDA-MB-435 melanoma.
For assay [13], the system named is SW-620 colon.
Assay [14] relates to MCF7 breast.
Assay [15] has as its system HCT-116 colon.
Assay [16] relates to HCC-2998 colon.
Assay [17] has as its system KM12 colon.
For assay [18], the system named is RPMI-8226 leukemia.

Structures are written as SMILES. About 83,000 compounds went through this panel and 20% of them were active in at least one assay; those are over-represented in the sample as a whole.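 48-hour exposure, single concentration, 96-well plates; percent growth endpoint where 0 means no net growth. Active: below 10.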 Unmarked numbers belong to inactive results. Calls of active or inactive are those of the source.

Take `COc1ccc(/C(C)=C(\c2ccc(Cl)cc2)c2ccc(OCCN3CCCC3)cc2)cc1F`: the growth in assay [1] was -22.6% (active); in [2], 48.7%; in assay [3] it was 46.6%; in assay [4], 32.3%; in assay [5], 58.6%; in assay [6], 38.1%. The growth was 35.2% in assay [7]; 30% in assay [8]; 51.6% in assay [9]; 50.7% in [10]; 66.3% in assay [11]; 31.6% in assay [12]. Also, the growth in assay [13] was 13.3%; in assay [14] it was 9.96% (active); in assay [15] it was 14.3%; in assay [16], 18.6%; in assay [17], 7.85% (active).
On to `CC[C@]1(O)C[C@H]2CN(CCc3c([nH]c4ccccc34)[C@@](C(=O)OC)(c3cc4c(cc3OC)N(C=O)[C@H]3[C@@](O)(C(=O)OC)[C@H](OC(C)=O)[C@]5(CC)C=CCN6CC[C@]43[C@@H]65)C2)C1`, for which the growth in assay [1] was 9.82% (active); in assay [18] it was -5.85% (active); in assay [3], -47.6% (active); in assay [5], -7.88% (active); in assay [6] it was 4.04% (active); in assay [7], -41.4% (active). In addition, the growth in [9] is -62.6% (active); in assay [10] it was 54.8%; in assay [11] it was -24.2% (active); in [12], -43.7% (active); in [13] it was 15.5%; in assay [14], 2.44% (active). The growth in assay [15] was -36.7% (active); in assay [17], 5.78% (active).
On to `COc1ccc(/C(C)=C(\c2ccc(Cl)cc2)c2ccc(OCCCN(C)C)cc2)cc1F`, for which the growth in assay [1] is -19.7% (active); in assay [2], 71.5%; in assay [3], 72.6%; in assay [4], 54.1%; in assay [5], 81.9%; in [6] it was 48.5%. In addition, the growth was 63.5% in assay [7]; 56.3% in assay [8]; 77.1% in [9]; 67.5% in [10]; 88.3% in assay [11]; 29.4% in assay [12]. The growth was 38.3% in assay [13]; 13% in assay [14]; 21.2% in [15]; 48.2% in [16]; 29.2% in [17].
As to `C=C1C(=O)O[C@H]2[C@H]1CC/C(COC(=O)/C=C\C(=O)NCc1ccc(Cn3c(=O)sn(CCCC)c3=O)cc1)=C\CC[C@@]1(C)O[C@@H]21`, the growth in assay [1] is -24.7% (active); in assay [2] it was 2.61% (active); in assay [3], -78.9% (active); in assay [4], -81.8% (active); in assay [5] it was 55.7%; in assay [6], -100% (active). For the same molecule, the growth in [7] was -80.5% (active); in [8], -20.4% (active); in assay [9] it was -9.25% (active); in assay [10], -39% (active); in assay [11] it was -73.3% (active); in [12] it was -73.9% (active). Further, the growth in assay [13] was -45.5% (active); in assay [14], -43% (active); in [15], -77.5% (active); in assay [16] it was -80.3% (active); in [17] it was -59.7% (active).
For `COc1ccc(-n2sc(=O)n(Cc3ccc(COC(=O)C(C)c4ccc(CC(C)C)cc4)cc3)c2=O)cc1` (configuration not stated), the growth in assay [1] was -27.4% (active); in [2] it was 50.1%; in [3] it was 63.6%; in assay [4] it was 18.3%; in [5], 96.1%; in assay [6], 42.5%. For the same molecule, the growth in assay [7] was -67.3% (active); in [8], 77.8%; in assay [9], 76.7%; in [10] it was 10.6%; in [11] it was 52.8%; in assay [12] it was 22%. The growth is -12.5% (active) in assay [13]; 17.8% in [14]; -31.9% (active) in [15]; 83.9% in assay [16]; 85.8% in assay [17].
For the molecule `O=C1/C(=C/c2ccccc2[N+](=O)[O-])COc2ccc(O)c(O)c21`, the growth in [1] was 3.56% (active); in [2] it was 10.3%; in assay [3] it was -33% (active); in assay [4] it was 2.9% (active); in assay [5] it was 40.8%; in [6], -6.14% (active). The growth in assay [7] was -63.2% (active); in assay [8], -0.42% (active); in assay [9], 5.96% (active); in assay [10], 12.4%; in assay [11], 21.3%; in assay [12], -62.2% (active). Further, the growth in assay [13] is -38.7% (active); in assay [14] it was 6.98% (active); in [15], -15.4% (active); in assay [16], -46.5% (active); in [17] it was -3.65% (active).
For `C=C1C(=O)O[C@H]2[C@H]1CC/C(COC(=O)/C=C\C(=O)NCc1ccc(Cn3c(=O)sn(-c4ccc(C#N)cc4)c3=O)cc1)=C\CC[C@@]1(C)O[C@@H]21`, the growth in assay [1] was -37.6% (active); in assay [2], -10.9% (active); in assay [3], -83.9% (active); in assay [4], -81.1% (active); in [5], 37.8%; in assay [6] it was -98.7% (active). For the same molecule, the growth in [7] was -90.1% (active); in assay [8], -24.9% (active); in assay [9], 0.213% (active); in assay [10], -59.9% (active); in assay [11], -57.5% (active); in assay [12], -79.6% (active). Also, the growth was -64% (active) in assay [13]; -51.8% (active) in [14]; -55.7% (active) in assay [15]; -79.1% (active) in [16]; -71.7% (active) in assay [17].
Turning to `COc1cc2c(cc1OC)-c1ccc3cc4c(cc3c1N(CCCN1CCCCC1)C2)OCO4`, the growth in assay [1] was -7.48% (active); in [18], 14.5%; in [3], 74.7%; in [4], 63.4%; in assay [5], 75.7%; in [6], 33.7%. The growth in [8] was 56.1%; in assay [9], 54.7%; in assay [10], 59.2%; in [11], 40.7%; in assay [12], 69.6%; in assay [13], 38%. In addition, the growth in [14] was 46.3%; in assay [15], 24.6%; in assay [16] it was 80.9%; in [17], 48.5%.

The values are drawn from PubChem BioAssay (NCI).
